# Assay results taken from the supplement of paper PMC6411743.
# ± gives the standard deviation of the averaged measurements. Of roughly 5,400 targets only a part is listed; those with the largest changes were picked by preference.
# Compound: Nc1nc2c(ncn2[C@@H]2O[C@H](COP(=O)(O)OP(=O)(O)OP(=O)(O)O)[C@@H](O)[C@H]2O)c(=O)[nH]1 [guanosine triphosphate]
# Assay: NP40-soluble protein abundance relative to vehicle (solubility fold change) (ratio); higher = more soluble protein in presence of GTP
# Outline: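 Eight concentrations, 0.1 to 10 mM, were tested on Jurkat crude lysate for 10 min at room temperature and then 3 min at 37 °C, in three independent experiments. The lysate was solubilised with 0.8% NP40 and benzonase, ultracentrifuged, and the supernatant TMT-labelled for LC-MS/MS. Each value is the fold change against the detergent-processed vehicle in its own replicate, from vsn-normalised intensities.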
# Chain of UniProt P07766 (P07766 whole entry, one chain of several): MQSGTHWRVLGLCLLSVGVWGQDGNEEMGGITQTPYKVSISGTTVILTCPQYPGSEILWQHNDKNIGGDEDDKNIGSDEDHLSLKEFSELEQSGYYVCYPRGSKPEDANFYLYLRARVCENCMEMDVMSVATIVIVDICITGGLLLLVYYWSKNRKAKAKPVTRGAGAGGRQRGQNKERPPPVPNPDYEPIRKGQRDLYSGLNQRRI
# Chain of UniProt Q9Y4I1 (Q9Y4I1 whole entry, one chain of several): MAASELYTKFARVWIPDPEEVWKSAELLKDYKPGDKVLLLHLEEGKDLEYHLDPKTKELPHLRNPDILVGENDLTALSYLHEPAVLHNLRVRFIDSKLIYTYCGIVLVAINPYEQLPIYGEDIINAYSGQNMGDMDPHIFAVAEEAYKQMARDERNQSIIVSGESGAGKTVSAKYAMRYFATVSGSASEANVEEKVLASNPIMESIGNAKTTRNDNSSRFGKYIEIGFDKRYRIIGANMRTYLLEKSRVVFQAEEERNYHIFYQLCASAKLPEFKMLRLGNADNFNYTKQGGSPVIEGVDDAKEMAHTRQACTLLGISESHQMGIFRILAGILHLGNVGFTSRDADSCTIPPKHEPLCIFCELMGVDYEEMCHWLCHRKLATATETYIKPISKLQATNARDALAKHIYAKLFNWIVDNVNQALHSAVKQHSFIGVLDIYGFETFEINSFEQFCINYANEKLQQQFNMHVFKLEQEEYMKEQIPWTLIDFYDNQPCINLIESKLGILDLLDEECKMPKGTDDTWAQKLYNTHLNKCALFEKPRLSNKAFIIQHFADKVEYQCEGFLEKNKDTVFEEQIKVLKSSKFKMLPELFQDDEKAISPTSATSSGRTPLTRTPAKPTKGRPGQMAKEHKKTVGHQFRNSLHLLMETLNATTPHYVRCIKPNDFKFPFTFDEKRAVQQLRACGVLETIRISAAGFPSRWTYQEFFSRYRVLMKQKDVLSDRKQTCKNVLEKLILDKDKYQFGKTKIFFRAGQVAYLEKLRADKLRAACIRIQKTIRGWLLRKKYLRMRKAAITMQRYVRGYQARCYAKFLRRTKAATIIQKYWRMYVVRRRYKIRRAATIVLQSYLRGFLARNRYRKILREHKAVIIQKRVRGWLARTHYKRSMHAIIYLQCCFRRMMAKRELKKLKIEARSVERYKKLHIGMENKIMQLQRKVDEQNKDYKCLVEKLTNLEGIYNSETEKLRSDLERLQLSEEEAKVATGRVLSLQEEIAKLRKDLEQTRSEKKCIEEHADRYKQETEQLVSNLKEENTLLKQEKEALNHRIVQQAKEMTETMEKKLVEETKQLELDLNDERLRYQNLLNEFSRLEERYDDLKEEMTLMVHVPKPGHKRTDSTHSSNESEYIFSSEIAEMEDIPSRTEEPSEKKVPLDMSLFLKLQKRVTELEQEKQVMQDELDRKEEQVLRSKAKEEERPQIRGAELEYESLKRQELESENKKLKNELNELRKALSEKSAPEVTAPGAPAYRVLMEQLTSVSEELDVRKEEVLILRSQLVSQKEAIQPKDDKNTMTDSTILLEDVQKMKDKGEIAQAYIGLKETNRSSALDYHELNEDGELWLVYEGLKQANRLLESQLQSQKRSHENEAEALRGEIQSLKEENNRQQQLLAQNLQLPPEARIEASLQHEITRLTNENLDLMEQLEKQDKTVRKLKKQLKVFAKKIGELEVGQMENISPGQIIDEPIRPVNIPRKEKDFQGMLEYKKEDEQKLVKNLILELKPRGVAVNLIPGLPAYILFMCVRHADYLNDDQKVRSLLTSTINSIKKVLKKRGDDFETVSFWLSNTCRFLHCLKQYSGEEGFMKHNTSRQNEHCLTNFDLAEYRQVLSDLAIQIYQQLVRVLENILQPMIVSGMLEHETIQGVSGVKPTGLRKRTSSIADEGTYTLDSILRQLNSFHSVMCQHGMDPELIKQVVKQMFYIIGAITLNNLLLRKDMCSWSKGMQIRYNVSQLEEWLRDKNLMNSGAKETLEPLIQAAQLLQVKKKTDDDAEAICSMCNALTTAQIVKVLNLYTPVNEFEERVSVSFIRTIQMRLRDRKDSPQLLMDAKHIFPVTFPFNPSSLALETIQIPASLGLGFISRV
# Chain of UniProt Q96RQ3 (Q96RQ3 whole entry, one chain of several): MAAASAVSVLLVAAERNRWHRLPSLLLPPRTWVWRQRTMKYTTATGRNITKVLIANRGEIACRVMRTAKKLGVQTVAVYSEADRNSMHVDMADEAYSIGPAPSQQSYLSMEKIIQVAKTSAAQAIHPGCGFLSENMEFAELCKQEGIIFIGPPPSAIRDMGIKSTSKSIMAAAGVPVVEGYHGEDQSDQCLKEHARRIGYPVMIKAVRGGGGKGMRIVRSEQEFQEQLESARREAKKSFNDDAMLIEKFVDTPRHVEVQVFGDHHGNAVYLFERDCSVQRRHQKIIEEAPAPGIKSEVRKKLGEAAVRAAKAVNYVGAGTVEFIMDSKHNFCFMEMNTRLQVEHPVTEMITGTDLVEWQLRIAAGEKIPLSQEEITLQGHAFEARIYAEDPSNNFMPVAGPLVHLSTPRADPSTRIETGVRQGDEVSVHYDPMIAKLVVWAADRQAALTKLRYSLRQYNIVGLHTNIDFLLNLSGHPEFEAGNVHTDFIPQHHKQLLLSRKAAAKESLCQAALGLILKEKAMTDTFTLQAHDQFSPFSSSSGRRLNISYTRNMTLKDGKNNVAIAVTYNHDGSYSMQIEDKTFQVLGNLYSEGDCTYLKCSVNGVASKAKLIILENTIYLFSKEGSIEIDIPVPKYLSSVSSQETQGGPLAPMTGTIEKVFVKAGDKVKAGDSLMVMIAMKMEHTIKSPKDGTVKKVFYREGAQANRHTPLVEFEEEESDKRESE
# Chain of UniProt Q16629 (Q16629 whole entry, one chain of several): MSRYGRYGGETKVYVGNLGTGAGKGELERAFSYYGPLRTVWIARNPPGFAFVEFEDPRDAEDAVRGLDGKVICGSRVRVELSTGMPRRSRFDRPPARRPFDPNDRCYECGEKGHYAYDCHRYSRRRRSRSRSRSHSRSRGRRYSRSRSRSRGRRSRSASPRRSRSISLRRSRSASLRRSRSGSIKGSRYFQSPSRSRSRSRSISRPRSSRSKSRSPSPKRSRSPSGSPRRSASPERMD
# Chain of UniProt Q9NZ52 (Q9NZ52 whole entry, one chain of several): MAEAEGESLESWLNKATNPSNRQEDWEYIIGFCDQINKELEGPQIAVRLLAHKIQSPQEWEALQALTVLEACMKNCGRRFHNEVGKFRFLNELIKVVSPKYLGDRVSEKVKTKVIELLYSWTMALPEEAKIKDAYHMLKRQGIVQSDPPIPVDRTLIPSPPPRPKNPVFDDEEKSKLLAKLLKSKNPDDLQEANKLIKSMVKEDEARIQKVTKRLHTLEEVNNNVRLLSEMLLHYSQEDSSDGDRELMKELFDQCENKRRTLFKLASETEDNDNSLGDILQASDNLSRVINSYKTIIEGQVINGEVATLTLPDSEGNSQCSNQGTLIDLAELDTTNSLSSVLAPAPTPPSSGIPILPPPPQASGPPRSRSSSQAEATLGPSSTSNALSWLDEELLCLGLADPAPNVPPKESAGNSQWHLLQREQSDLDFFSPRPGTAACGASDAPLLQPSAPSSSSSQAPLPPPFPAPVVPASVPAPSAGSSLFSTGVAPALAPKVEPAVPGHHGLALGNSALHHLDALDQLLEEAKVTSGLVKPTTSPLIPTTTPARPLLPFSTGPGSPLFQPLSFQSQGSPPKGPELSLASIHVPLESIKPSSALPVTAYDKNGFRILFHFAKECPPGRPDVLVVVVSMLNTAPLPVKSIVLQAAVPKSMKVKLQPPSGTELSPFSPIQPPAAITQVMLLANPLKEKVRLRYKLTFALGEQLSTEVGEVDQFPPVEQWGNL
# Chain of UniProt P09234 (P09234 whole entry, one chain of several): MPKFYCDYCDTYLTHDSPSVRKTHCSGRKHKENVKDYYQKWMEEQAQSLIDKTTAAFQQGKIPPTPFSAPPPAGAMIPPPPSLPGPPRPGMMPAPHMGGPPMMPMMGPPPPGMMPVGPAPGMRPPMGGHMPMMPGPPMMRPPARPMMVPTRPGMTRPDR
# Chain of UniProt P53365 (P53365 whole entry, one chain of several): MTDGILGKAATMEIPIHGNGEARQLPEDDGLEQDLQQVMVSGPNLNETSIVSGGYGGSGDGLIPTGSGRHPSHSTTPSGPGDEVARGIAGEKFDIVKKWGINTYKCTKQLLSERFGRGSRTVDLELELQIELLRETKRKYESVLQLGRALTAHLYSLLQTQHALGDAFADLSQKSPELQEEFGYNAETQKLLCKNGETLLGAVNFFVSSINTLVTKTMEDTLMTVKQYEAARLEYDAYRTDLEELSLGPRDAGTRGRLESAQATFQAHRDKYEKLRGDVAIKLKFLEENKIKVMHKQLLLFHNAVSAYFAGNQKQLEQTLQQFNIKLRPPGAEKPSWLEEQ
# Chain of UniProt Q9Y262 (Q9Y262 whole entry, one chain of several): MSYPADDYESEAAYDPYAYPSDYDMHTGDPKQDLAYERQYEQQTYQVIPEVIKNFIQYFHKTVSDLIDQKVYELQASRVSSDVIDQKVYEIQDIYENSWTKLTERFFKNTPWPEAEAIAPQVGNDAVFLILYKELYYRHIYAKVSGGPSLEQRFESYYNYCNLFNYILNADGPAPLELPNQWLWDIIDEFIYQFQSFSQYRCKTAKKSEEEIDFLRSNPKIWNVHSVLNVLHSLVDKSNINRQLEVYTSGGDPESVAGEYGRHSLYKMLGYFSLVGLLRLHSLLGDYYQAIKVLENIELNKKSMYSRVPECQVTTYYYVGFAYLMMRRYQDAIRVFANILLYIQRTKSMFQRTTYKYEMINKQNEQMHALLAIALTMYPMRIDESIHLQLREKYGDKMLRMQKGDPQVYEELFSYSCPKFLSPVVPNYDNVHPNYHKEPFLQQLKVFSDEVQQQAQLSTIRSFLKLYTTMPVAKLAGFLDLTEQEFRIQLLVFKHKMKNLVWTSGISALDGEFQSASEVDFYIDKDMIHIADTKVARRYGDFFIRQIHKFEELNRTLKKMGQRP
# Chain of UniProt P05161 (P05161 whole entry, one chain of several): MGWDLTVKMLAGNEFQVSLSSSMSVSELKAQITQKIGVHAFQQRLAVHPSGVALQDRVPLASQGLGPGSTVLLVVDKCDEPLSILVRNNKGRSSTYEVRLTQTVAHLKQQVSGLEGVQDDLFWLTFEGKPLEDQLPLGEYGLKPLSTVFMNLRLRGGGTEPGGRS
Target,NP40-soluble protein abundance (concentration: 0.1mM),NP40-soluble protein abundance (concentration: 0.5mM),NP40-soluble protein abundance (concentration: 1mM),NP40-soluble protein abundance (concentration: 2mM),NP40-soluble protein abundance (concentration: 4mM),NP40-soluble protein abundance (concentration: 6mM),NP40-soluble protein abundance (concentration: 8mM),NP40-soluble protein abundance (concentration: 10mM)
A0A0R4J2F3|Q9Y2S0|Q9Y2S0-2 (UniProt Q9Y2S0),1.01 ± 0.075,0.925 ± 0.056,1.11 ± 0.2,1.16 ± 0.14,1.2 ± 0.17,1.17 ± 0.12,1.15 ± 0.21,1.24 ± 0.28
A0A087WYN2|J3KSS7|Q9NZ52|Q9NZ52-4 (UniProt Q9NZ52),0.909 ± 0.037,0.905 ± 0.087,0.957 ± 0.09,0.915 ± 0.13,0.92 ± 0.14,0.94 ± 0.16,0.921 ± 0.08,0.896 ± 0.057
E9PSH8|P07766 (UniProt P07766),0.955 ± 0.049,0.991 ± 0.076,0.986 ± 0.071,0.958 ± 0.085,0.962 ± 0.082,0.96 ± 0.082,0.978 ± 0.068,0.983 ± 0.11
A0A0A0MRR7|P09234 (UniProt P09234),1.06 ± 0.017,1.19 ± 0.068,1.25 ± 0.068,1.36 ± 0.052,1.33 ± 0.11,1.56 ± 0.097,1.71 ± 0.2,1.82 ± 0.24
A0A0B4J1Z1|C9JAB2|Q16629|Q16629-2|Q16629-3|Q16629-4 (UniProt Q16629),1.089 ± 0.0095,1.36 ± 0.1,1.57 ± 0.23,1.58 ± 0.16,1.44 ± 0.33,1.55 ± 0.35,1.74 ± 0.47,1.75 ± 0.52
E9PKP7|E9PLT2|P17480|P17480-2 (UniProt P17480),1.02 ± 0.025,1 ± 0.036,1.08 ± 0.025,1.2 ± 0.079,1.31 ± 0.074,1.45 ± 0.066,1.5 ± 0.053,1.87 ± 0.13
D6R938|E9PBG7|E9PF82|Q13557|Q13557-10|Q13557-11|Q13557-12|Q13557-3|Q13557-4|Q13557-5|Q13557-6|Q13557-8|Q13557-9 (UniProt Q13557),1 ± 0.11,1.04 ± 0.14,1.07 ± 0.14,1.08 ± 0.15,1.1 ± 0.1,1.13 ± 0.1,1.09 ± 0.17,1.14 ± 0.14
E9PG35|E9PHF7|F5GYT8|Q96RQ3|G5E9X5 (UniProt Q96RQ3),1.04 ± 0.093,1.07 ± 0.078,1.02 ± 0.16,1.08 ± 0.11,1.09 ± 0.15,1.08 ± 0.077,1.05 ± 0.19,1.03 ± 0.13
H3BMU3|O60268|O60268-3 (UniProt O60268),0.928 ± 0.032,0.988 ± 0.17,1.01 ± 0.18,0.95 ± 0.15,0.961 ± 0.14,0.918 ± 0.2,0.919 ± 0.067,0.998 ± 0.096
A0A0A0MTB8|Q8NI36 (UniProt Q8NI36),1.1 ± 0.013,1.18 ± 0.047,1.2 ± 0.064,1.55 ± 0.056,2 ± 0.13,2.39 ± 0.2,2.33 ± 0.13,2.39 ± 0.3
A6NJD9|A8MVT4|A8MYK1|Q16540 (UniProt Q16540),1.06 ± 0.1,1.11 ± 0.23,1.28 ± 0.22,1.29 ± 0.31,1.36 ± 0.41,1.14 ± 0.35,1.19 ± 0.32,1.2 ± 0.37
A0A096LNZ9|A0A096LPJ4|P05161 (UniProt P05161),0.9514 ± 0.0057,0.961 ± 0.023,0.899 ± 0.019,0.888 ± 0.02,0.869 ± 0.026,0.885 ± 0.035,0.83 ± 0.034,0.836 ± 0.034
A0A0A0MSJ9|Q15283|Q15283-2 (UniProt Q15283),1.05 ± 0.057,1.07 ± 0.065,0.985 ± 0.018,0.998 ± 0.04,1.01 ± 0.054,0.967 ± 0.048,0.94 ± 0.067,0.927 ± 0.13
H0YIE9|O94952|O94952-1|Q4G104 (UniProt O94952),1.19 ± 0.045,1.03 ± 0.091,1.05 ± 0.013,1.04 ± 0.12,1.12 ± 0.014,0.978 ± 0.078,1.08 ± 0.035,0.921 ± 0.089
G3V394|Q9Y4I1-3 (UniProt Q9Y4I1),1.28 ± 0.16,2.15 ± 0.36,2.39 ± 0.25,2.51 ± 0.3,2.65 ± 0.31,2.59 ± 0.39,2.5 ± 0.4,2.51 ± 0.36
A0A087X1E4|P53365|P53365-3 (UniProt P53365),0.956 ± 0.05,0.853 ± 0.057,0.972 ± 0.052,0.963 ± 0.08,0.913 ± 0.088,0.906 ± 0.1,0.861 ± 0.14,0.889 ± 0.068
C9JRJ5|Q9UGP4 (UniProt Q9UGP4),1.01 ± 0.054,1 ± 0.021,1 ± 0.043,0.955 ± 0.025,0.963 ± 0.031,0.962 ± 0.021,1.01 ± 0.038,0.965 ± 0.034
B0QY89|Q9Y262|Q9Y262-2 (UniProt Q9Y262),1.08 ± 0.062,1.09 ± 0.09,1.06 ± 0.1,1.17 ± 0.19,1.33 ± 0.28,1.47 ± 0.34,1.57 ± 0.29,1.75 ± 0.35
A0A0X1KG71|Q8WX92 (UniProt Q8WX92),0.9588 ± 0.0051,0.964 ± 0.014,0.9785 ± 0.0083,0.973 ± 0.016,0.957 ± 0.025,0.96 ± 0.012,0.936 ± 0.024,0.946 ± 0.02
B4DJL6|Q96SY0|B4DVT3|H3BRY6|Q96SY0-3|Q96SY0-4 (UniProt Q96SY0),1.03 ± 0.049,1.03 ± 0.035,1.03 ± 0.064,1.07 ± 0.051,1.03 ± 0.058,1.09 ± 0.025,1.07 ± 0.086,1.05 ± 0.066
F8VQE1|Q9UHB6|Q9UHB6-2|Q9UHB6-4|Q9UHB6-5 (UniProt Q9UHB6),0.977 ± 0.045,0.955 ± 0.12,1.16 ± 0.11,1.16 ± 0.1,1.35 ± 0.12,1.71 ± 0.067,1.95 ± 0.29,2.21 ± 0.23
C9JKQ7|C9JTV6|C9JZG2|P22102 (UniProt P22102),0.96 ± 0.015,0.985 ± 0.03,0.9188 ± 0.0076,0.909 ± 0.023,0.895 ± 0.026,0.894 ± 0.017,0.863 ± 0.039,0.863 ± 0.022
B4E1Q4|O14730|O14730-2 (UniProt O14730),0.965 ± 0.1,1.03 ± 0.063,0.949 ± 0.081,0.921 ± 0.073,0.806 ± 0.037,0.77 ± 0.041,0.747 ± 0.08,0.704 ± 0.041
A8MXF6|B7ZBD5|Q9UBK7|Q9UBK7-2|Q9UBK7-3|Q9UNT1|Q9UNT1-2|Q9UNT1-3 (UniProt Q9UNT1+Q9UBK7+B7ZBD5+A8MXF6),1.03 ± 0.038,1.03 ± 0.035,1.02 ± 0.032,1.01 ± 0.084,0.947 ± 0.046,0.955 ± 0.071,0.949 ± 0.053,0.94158 ± 0.00038
C9JMV9|Q03154|Q03154-4 (UniProt Q03154+C9JMV9),1.03 ± 0.012,1.03 ± 0.011,0.97 ± 0.078,0.924 ± 0.036,0.954 ± 0.019,0.933 ± 0.031,0.94 ± 0.05,0.956 ± 0.12
A0A087WUC6|E9PI68|Q15005|E9PL01 (UniProt Q15005),0.955 ± 0.026,0.955 ± 0.018,0.899 ± 0.025,0.882 ± 0.05,0.858 ± 0.041,0.881 ± 0.045,0.859 ± 0.055,0.843 ± 0.061
